In the library only some 0.53% were active in any assay of this set; here they are far more common.
USP1 inh = Inhibitors of USP1/UAF1: Primary Screen; Ubiquitin carboxyl-terminal hydrolase 1 (Homo sapiens), O94782; 390,000 tested, 0.23% active; recombinant USP1/UAF1, Ub-Rhodamine cleavage fluorescence; Potency, µM (highest dose often 57.1 µM), without a hit: at the top dose activity change, negative = inhibition, hits mostly inhibitors; note: potency is the fitted concentration of half-maximal effect; nearly all actives have a fitted effect of over 60% in size
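USP1/UAF1 complex (1 nM) preincubated 15 min at room temperature with compound, then Ub-Rho substrate (150 nM final) added. Kinetic fluorescence at 480/540 nm over 6 reads at 60 s intervals; 50 mM HEPES pH 7.8, 0.5 mM EDTA, 0.1 mg/ml BSA, 1 mM TCEP, 0.01% Tween-20.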
PI4K2A inh = qHTS for small molecular inhibitors of PI4K2A | purified PI4K2A, ADP-Glo luminescence, 1 h; hits give low values | activity change, negative = inhibition, % at 76.9 µM | 420,000 tested, 0.13% active | AID 1346378, 2018; in the data active = activity change below about -50%; inconclusive = mostly about -30% to -49%;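 note: -100% = wells without enzyme as full effect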
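In this quantitative HTS, ADP production by PI4K2A was quantified luminescently after 1 h at ambient temperature; 100 microM adenosine served as plate-quality control.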
PGK inhibitor = qHTS Assay to Find Inhibitors of Phosphoglycerate Kinase | Phosphoglycerate kinase, glycosomal (Trypanosoma brucei brucei), P07378 | PGK/GAPDH coupled, Kinase-Glo luminescence, 60 min | Potency, µM (highest dose often 57.5 µM), for the others: top-dose activity change, negative = inhibition, usual class: inhibitors | 380,000 tested, 0.043% active; note: potency is the fitted concentration of half-maximal effect; nearly all actives have a fitted effect of over 60% in size
Target sequence (P07378 whole entry, looked up): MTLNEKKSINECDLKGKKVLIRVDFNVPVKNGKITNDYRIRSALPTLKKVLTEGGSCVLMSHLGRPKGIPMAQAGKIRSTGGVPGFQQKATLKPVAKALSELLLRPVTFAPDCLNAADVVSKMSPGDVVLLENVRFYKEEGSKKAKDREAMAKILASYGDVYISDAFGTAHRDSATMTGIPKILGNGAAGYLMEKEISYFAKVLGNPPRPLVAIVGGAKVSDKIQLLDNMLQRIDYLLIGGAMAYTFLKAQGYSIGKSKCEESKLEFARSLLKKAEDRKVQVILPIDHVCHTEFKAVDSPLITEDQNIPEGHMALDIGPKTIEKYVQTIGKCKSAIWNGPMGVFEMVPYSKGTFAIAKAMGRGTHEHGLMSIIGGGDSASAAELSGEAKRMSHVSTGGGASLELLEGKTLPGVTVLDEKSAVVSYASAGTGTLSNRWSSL
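Luminescent ATP detection (Kinase-Glo Plus) follows a 60-minute room-temperature incubation, with wells lacking PGK as controls. Buffer: 100 mM TEA (pH 7.6), 5 mM MgCl2, 0.01% Tween-20. Coupling enzyme GAPDH (100 nM final) supplies unstable 1,3-BPG in-well.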
GLS inh = qHTS for Inhibitors of Glutaminase (GLS) | Potency, µM (titrated, usually from 45.5 µM), without a hit: at the top dose activity change, negative = inhibition, hits mostly inhibitors | Glutaminase kidney isoform, mitochondrial (Homo sapiens), O94925 | GLS enzymatic activity, qHTS titration | 410,000 tested, 0.21% active | AID 624170, 2012; note: potency is the fitted concentration of half-maximal effect
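Assay buffer: 45 mM KH2PO4 pH 8.2, 0.02% Tween-20. hKGA acts on L-glutamine (1 mM solution added); product glutamate is reported by an oxidase/peroxidase Amplex Red coupling, with fluorescence taken at baseline and 30 min.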
The depositor's hits bear a star; i = inactive; u = inconclusive; x = not tested or not shown; ! = not active in a repeat. Unless noted, calls come from the whole dose curve; as a rule, active = well fitted curve in the direction sought with a large enough effect; inconclusive = small, poorly fitted or top-dose-only effect, or another doubt; inactive = no such curve, though single readings can be large; an effect the other way counts as inactive or inconclusive. Unless noted, % is set by controls: 0 for no effect and ±100 for the full control effect.

SMILES	USP1 inh	PI4K2A inh	PGK inhibitor	GLS inh
Cc1ccc2nc(-c3ccc(O)c(O)c3)cn2c1	-2%	u	u	20µM*
Cc1nccn1CC1CCc2c(c3ccccc3n2C)C1=O (stereo unspecified)	3%	-6	0%	19%
NC(=O)C1=CN(C2OC(COP(=O)(O)OP(=O)(O)OC[C@H]3O[C@@H](n4cnc5c(N)ncnc54)[C@H](OP(=O)(O)O)[C@@H]3O)C(O)C2O)C=CC1 (stereo partly specified)	x	-1	x	x
C[C@@H]1CC[C@@]2(OC1)O[C@H]1C[C@H]3[C@@H]4CC[C@H]5C[C@@H](O)CC[C@]5(C)[C@H]4CC(=O)[C@]3(C)[C@H]1[C@@H]2C	x	i	x	x
CCc1ccc(C2c3c(-c4ccccc4)n[nH]c3C(=O)N2c2ccc(C(=O)O)cc2)cc1 (stereo unspecified)	-29%	-3	-13%	16µM*
COc1cc(N=c2ssnc2Cl)c(OC)cc1Cl	u	-7	-10%	16µM*!
COc1ccccc1N1CCN(CC(O)COc2cc(OC)c(OC)c(OC)c2)CC1 (stereo unspecified)	x	3	x	x
CN(CCC#N)C(=O)COC(=O)c1c2c(nc3ccccc13)/C(=C/c1ccco1)CC2	u	-53*	u	6.3µM*
CCOC(=O)C1=C(C)NC(C)=C(C(=O)OCC)C1c1ccncc1	-19%	-76*	i	16%
COc1ccc(C=C2CCc3ccccc3C2=O)cc1	x	-83*	x	-2%
COC(=O)[C@]12C[C@H](CC(=O)NCCc3ccccc3OC)C(=O)N(Cc3cccc4ccccc34)C1=C[C@H](COCc1ccccc1)O[C@@H]2C	x	1	x	x
N#C/C(=C\c1ccc(O)cc1)C(=O)NCc1ccccc1	-14%	0	-10%	12%
O=C(OC12CCCN(C1)/C(=C/c1cccnc1)C2)c1ccco1 (stereo unspecified)	x	-3	x	x
CC(C)(C)C1CCC(CC2=C(O)c3ccccc3C(=O)C2=O)CC1 (stereo unspecified)	x	-2	x	x
N#C/C(=C/c1ccc(N2CCOCC2)o1)c1nc2ccccc2[nH]1	25µM*	-13	-24%	4%
Cc1ccsc1C=Nc1ccc(O)cc1	2.2µM*	-59*	u	28%
N#Cc1cc(C(=O)c2cc(F)ccc2O)cn(-c2nccs2)c1=O	25µM*	5	-5%	u
C/C(=N/NC(=O)c1ccncc1)C(=O)O	x	-1	x	x
CCc1ccc(NC(=O)C(C)Sc2nc(-c3ccco3)c(C#N)c(=O)[nH]2)cc1 (stereo unspecified)	-22%	-5	-14%	20µM*
CCOC(=O)N1CCN(Cc2nc3cc(NC(=O)c4ccccc4Cl)ccc3n2C(C)C)CC1	u	-5	-1%	7%
COc1ccc(NC(=O)CSC2=Nc3ccccc3C3=NC(CC(=O)NCc4ccc(F)cc4)C(=O)N23)cc1 (stereo unspecified)	8%	-2	-4%	-3%
Cc1nn(-c2ccccc2)c(Cl)c1/C=N/Nc1ccc(Cl)c(C(=O)O)c1	-16%	6	-4%	16µM*
COc1cc(O)c(C(C)=O)c(CC(=O)O)c1	7%	-10	16µM*	10µM*
Cc1ccc(NC(=O)NC2CCCCC2)cc1Cl	-15%	-71*	-5%	-1%
OCCN(CCO)c1nc(N2CCCCC2)c2nc(N(CCO)CCO)nc(N3CCCCC3)c2n1	28µM*	2	-1%	16%
SMILES	USP1 inh	PI4K2A inh	PGK inhibitor	GLS inh
CCC(C)[C@H](NC(=O)[C@@H]1Cc2c([nH]c3ccccc23)C2c3ccccc3C(=O)N21)C(=O)N1CCC[C@@H]1C(=O)O (stereo partly specified)	0%	0	1%	u
O=C1/C(=C/c2ccco2)CCc2ccccc21	-25%	-54*	u	1%
CCC(=O)OC1CCC2C3CCc4cc(O)ccc4C3CCC12C (stereo unspecified)	x	x	x	-4%
O=C(O)c1ccc2c(c1)[C@@H]1C=CC[C@@H]1[C@H](c1ccccn1)N2	32µM*	-26	u	2.8µM*
CCOc1cccc(CNc2ccc(O)cc2)c1OCc1ccc(Cl)cc1	25µM*	u	-4%	14%
CCc1nc(Nc2ccc(O)cc2)c2oc3ccccc3c2n1	-9%	-27	6%	4.5µM*
CCCCN1C(=O)/C(=C/C=C2\SCCN2C)SC1=S	-22%	-4	-8%	-14%
N#CCNC(=O)c1nn2c(C(F)(F)F)cc(-c3ccccc3)nc2c1Br	-19%	-2	0%	-2%
COc1ccc(-c2cc(C(F)F)n3ncc(C(=O)Nc4cc(C)on4)c3n2)cc1	-14%	7	9%	0.71µM*
CC1(C)O[C@@H]2[C@H](O1)[C@@H](CO)O[C@H]2n1cnc2c(N)ncnc21	u	-52*	-8%	-8%
CN1[C@@H]2CC[C@H]1CC(NC(=O)n1c(=O)[nH]c3ccccc31)C2 (stereo partly specified)	x	1	x	x
Cc1cccc(N2C(=O)c3cccc4c(N)ccc(c34)C2=O)c1	28µM*	3	4%	-22%
O=C1C(=O)c2ccc(-c3ccccc3)cc2-c2ccccc21	5µM*	-63*	-8%	-7%
C#CC(C)(CC)OC(=O)c1ccccc1C(=O)O (stereo unspecified)	x	2	x	x
CCOC(=O)/C(=C/C=C1\Sc2cc(OCC)c(OCC)cc2N1CC)C(C)=O	22µM*	2	-7%	12%
COc1ccccc1N1CCN(C(CNC(=O)C(=O)NCCc2ccccc2)c2cccnc2)CC1 (stereo unspecified)	-5%	1	-2%	10%
C=CCn1c(NC(=O)c2ccccc2Cl)c(C#N)c2nc3ccccc3nc21	16µM*	u	-7%	2%
Cc1[nH]c(=O)[nH]c(=O)c1/C=N/NC(=O)[C@@H](N)CC(C)C	-14%	-60*	-12%	-3%
O=C(CCc1nnc2n(Cc3ccc(Cl)cc3)c(=O)c3ccccc3n12)N1CCN(c2ccccn2)CC1	-18%	-5	-3%	11µM*
N#CCC[C@H]1CC[C@]2(CCCN(C(=O)c3ccc4ccccc4n3)C2)O1	x	-3	x	x
Cc1ccccc1OCC(=O)Nc1ccc(S(=O)(=O)N(Cc2ccccc2)c2ccccc2)cc1	-18%	0	-4%	12%
O=S(=O)(N=C1C=CC(=NS(=O)(=O)c2ccccc2)c2ccccc21)c1ccccc1	28µM*	u	-13%	51%
O=[N+]([O-])c1ccc(Oc2ccc(N=C=S)cc2)cc1	x	x	x	3%
CN(C)C(=O)c1ccc(Nc2nnc(-c3ccc(O)cc3)c3ccccc23)cc1	-12%	4	i	11µM*
CCOC(=O)COc1ccc2c(C)c(CCN(CC)CC)c(=O)oc2c1	x	x	x	5%
COC1=C(N)C(=O)c2nc(-c3nc(C(=O)O)c(C)c(-c4ccc(OC)c(OC)c4O)c3N)ccc2C1=O	11µM*	u	u	2%
O=C(O)c1ccc2c(c1)C(=O)/C(=C/c1ccccc1)C2=O	u	-10	-23%	7.1µM*
Cc1cccc(N2C(=O)c3cccc4c(N(C)CCO)ccc(c34)C2=O)c1	28µM*	-11	-4%	u
Cc1ccc(-c2cc(-c3nnc(SCC(=O)NC4CCCCC4)n3N)[nH]n2)cc1	x	4	x	x

Source: PubChem BioAssay (National Center for Advancing Translational Sciences (NCATS))
